High-throughput results from PubChem.
HCV inhibitor: inhibitors of hepatitis C virus infection. Huh7.5.1 HCVcc-Cre infection, luciferase reporter, 44 h. Potency, µM (doses to about 41.8 µM), without a hit: at the highest dose activity change, negative = inhibition, hits mostly inhibitors. 340,000 compounds, 3.4% hits; also: potency is read from the fitted curve at half-maximal effect
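Infectious HCVcc-Cre (~0.5 moi) was added to cells just after compound, with cells seeded 4 h earlier at 1,000 per well. Luciferase activity after 44 h culture reported infection; substrate was incubated 15 min at room temperature before reading.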
Marburg entry inh: blocks Marburg virus binding to or entry into cells; Marburg virus pseudotyped entry inhibition, cell reporter; Potency, µM (highest dose often 37.8 µM), for inactives: at the top dose activity change, negative = inhibition, hits mostly inhibitors; 300,000 compounds, 1.8% hits; AID 540276; calls by dose curve; tested in HEK293 cells; also: potency is read from the fitted curve at half-maximal effect
FMDV inh: blocks foot and mouth disease virus; 410,000 compounds, 1.2% hits; FMDV antiviral cell-based qHTS; Potency, µM (doses to about 57.9 µM), without a hit: at the highest dose activity change, negative = inhibition, usual class: inhibitors; AID 1159524; calls by dose curve; tested in HEK293T cells; also: read-out not given here; potency is read from the fitted curve at half-maximal effect; nearly all actives have a fitted effect of over 45% in size
FBPA Giardia inh: Giardia lamblia aldolase inhibition. 290,000 compounds, 0.71% hits. Potency, µM (doses to about 59.6 µM), inactives show top-dose activity, negative = inhibition, usual class: inhibitors. purified Giardia FBPA. A8B2U2; also: potency is read from the fitted curve at half-maximal effect; nearly all actives have a fitted effect of over 55% in size
Target sequence (A8B2U2 whole entry, looked up): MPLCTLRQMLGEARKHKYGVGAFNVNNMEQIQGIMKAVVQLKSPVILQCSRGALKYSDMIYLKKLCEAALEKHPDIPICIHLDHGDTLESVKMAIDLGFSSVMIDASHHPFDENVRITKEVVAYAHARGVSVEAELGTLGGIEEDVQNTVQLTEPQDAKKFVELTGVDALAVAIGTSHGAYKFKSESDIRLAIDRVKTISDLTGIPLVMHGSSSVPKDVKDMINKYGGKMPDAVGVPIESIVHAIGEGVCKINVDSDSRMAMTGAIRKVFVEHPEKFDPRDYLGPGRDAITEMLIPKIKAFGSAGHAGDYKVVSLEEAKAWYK
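40 nM FBPA preincubated 10 min at RT with compound (up to 57.5 uM final), then substrate plus GAPDH/TPI/NAD/arsenate coupling and diaphorase/resazurin added. Fluorescence read after 20 min at RT, 525/598 nm.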
HCMV antiviral: human cytomegalovirus inhibition; HFF cells, HCMV-luciferase reporter, 72 h; hits give low values; activity change, negative = inhibition, % at 57.5 µM; 410,000 compounds, 4.5% hits; in the data active = activity change below about -60%; inconclusive = no clear call, values can overlap the other calls; inactive = above about -39%
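HFF cells seeded 16 h at 37C, treated with compounds, infected with luciferase-reporter HCMV at MOI 1 PFU/cell; luciferase read at 72 h post infection, normalized to buffer-only and Salinomycin controls.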
Lassa entry inh: blocks Lassa virus binding to or entry into cells; Lassa virus pseudotype entry inhibition, cell reporter; Potency, µM (series often up to 37.9 µM), for the others: top-dose activity change, negative = inhibition, usual class: inhibitors; 300,000 compounds, 1.2% hits; AID 540256; calls by dose curve; tested in HEK293 cells; also: potency is read from the fitted curve at half-maximal effect; nearly all actives have a fitted effect of over 50% in size
* hit, by the source's call; ? = inconclusive; / = no result given; [ ] = another dose, or the depositor's remark. Rows were chosen to be rich in hits. Some 8.3% of all compounds tested hit in one or more screens of this group. Unless noted, calls follow the shape of the dose curve; as a rule, active = well fitted curve in the direction sought with a large enough effect; inconclusive = small, poorly fitted or top-dose-only effect, or another doubt; inactive = no such curve, though single readings can be large; an effect the other way counts as inactive or inconclusive. % is scaled to controls: 0 for no effect and ±100 for the full control effect.

SMILES	HCV inhibitor	Marburg entry inh	FMDV inh	FBPA Giardia inh	HCMV antiviral	Lassa entry inh
Cc1ccccc1-c1noc(-c2ccc(Cl)cc2)n1	6.9%	?	43.8%	0.2%	119.4	26.0%
COC(=O)[C@@H]1[C@@H](C(=O)OC)C2(c3ccccc3-c3ccccc32)N(c2ccc(Cl)cc2)N1C#N	1.78µM*	10µM*	3.55µM*	-2.2%	-81.9*	?
CCCn1c(-c2ccc(F)cc2)nc2c(N3CCN(CCC(=O)OCC)CC3)nc(C)nc21	/	/	/	-0.9%	/	/
C[C@@H]1CCCCO[C@@H](CN(C)C(=O)NC2CCCCC2)[C@@H](C)CN([C@H](C)CO)C(=O)c2cc(N(C)C)ccc2O1	/	/	/	/	-20.5	/
CC(NS(=O)(=O)OCC(Cl)(Cl)Cl)c1ccc(C(C)(C)C)cc1 (centres undefined)	?	/	22.4µM*	0.5%	37.5	/
O=C(/C=C/c1cc[n+](CC(=O)c2ccc3cccc4c3c2CC4)cc1)c1ccc2cccc3c2c1CC3	6.31µM*	/	-13.3%	-12.3%	/	/
Cn1cc(C(C[N+](=O)[O-])c2ccccc2)c2ccccc21 (centres undefined)	?	/	-0.3%	18.0%	9.3	/
COc1ccc(C(=O)NN(C)c2nc(C(F)(F)F)nc3ccccc23)cc1	-2.7%	?	-14.4%	-3.2%	-98.6*	?
CC1(C)S[C@@H]2[C@H](NC(=O)COc3ccccc3)C(=O)N2[C@H]1C(=O)O (tested in a mixture with another compound)	/	/	/	-15.6%[21.7 µM]	/	/
COc1cc(CNCCN2CCOCC2)ccc1OCc1ccc(Cl)cc1	7.08µM*	?	-11.3%	-11.5%	-34.6	-14.9%
C/C(Cn1nnc([N+](=O)[O-])n1)=N\NC(=O)c1ccccc1O	7.4%	/	-20.4%	17.7µM*	-7.2	/
CCc1cccc(NC(=O)c2cc3c(=O)oc4ccc(C)cc4c3s2)c1	/	-1.8%[46.1 µM]	6.6%	/	-11.0	-1.2%[46.1 µM]
COc1ccccc1-c1cc2nc(C)c(CCC(=O)NCCc3cccc(C)c3)c(C)n2n1	/	-25.5%[46.1 µM]	-15.2%	/	-28.8	-12.4%[46.1 µM]
CN1C(=O)CC(CC(=O)N2CCCCC2CCO)(c2cccc(F)c2)C1=O (centres undefined)	/	/	7.6%	/	/	/
CCn1c(SCC(=O)Nc2ncc(C(F)(F)F)cc2Cl)nnc1-c1cccc(C)c1	-5.5%	7.9%	?	-0.8%	7.3	-3.3%
CCCCCCOc1ccc(CN2CCN(C)CC2)cc1	1.78µM*	?	-25.1%	-11.6%	-37.3	?
COc1ccc(NC(=O)COc2ccc(N(C)S(=O)(=O)c3ccc(Cl)cc3)cc2)cc1	11.2µM*	/	0.0%	/	-14.7	/
COc1ccc(N2CC(C(=O)Nc3nccs3)CC2=O)cc1 (centres undefined)	16.9%	28.1%	-7.4%	5.7%	-78.1*	3.0%
CCOC(=O)c1cccc(NC(=O)CCn2c(=O)oc3ccccc32)c1	-26.6%	?	21.6%	4.1%	?	?
CCCCC(=O)N1C/C=C\C(c2ccc(OC)cc2)N(Cc2ccc(F)cc2)C(=O)C1Cc1ccccc1 (centres undefined)	/	/	/	-5.2%	/	/
CCCNC(=O)c1ccccc1NC(=O)c1ccc2c(c1)NC(=O)C(C)S2 (centres undefined)	4.47µM*	/	-14.2%	/	15.2	/
Cc1nc(NCc2cnn(C)c2C)sc1-c1ccn(CC2COc3ccccc3O2)n1 (centres undefined)	/	/	-28.6%	/	/	/
COc1ccc(Oc2nc3ccccc3n3cccc23)cc1	11.2µM*	-21.6%	-16.4%	-0.4%	-26.1	-7.2%
CC(C)c1nn2c(=O)cc(COC(=O)c3ccccc3NC(=O)c3cccs3)nc2s1	/	/	1.4%	/	-23.9	10.5%[46.1 µM]
CCCN1CCN(C(=O)c2cc(COc3ccc4ncccc4c3)on2)CC1	10µM*	/	?	-7.9%	-67.8*	/
SMILES	HCV inhibitor	Marburg entry inh	FMDV inh	FBPA Giardia inh	HCMV antiviral	Lassa entry inh
O=C(c1ccc(Oc2ccc([N+](=O)[O-])cc2)cc1)N1CCCCCC1	25.1µM*	5.62µM*	-22.0%	-6.0%	-24.8	?
COc1ccc(CC(=O)Nc2ccc(-c3cn4cccc(C)c4n3)cc2)cc1OC	10µM*	?	-29.8%	0.8%	-17.2	-24.6%
COc1cc(OC)c2c(=O)c(-c3ccccc3)coc2c1	/	/	21.8%	-3.8%	/	/
CS/C(N)=C(C#N)/C(C#N)=C(\N)SC	/	/	-13.4%	-16.9%	/	/
CCCCCC(=O)N/N=C(\C)c1ccc(NC(=O)c2ccco2)cc1	-15.8%	-7.2%	16.6%	4.4%	9.5	3.55µM*
COc1ccc(C(=O)NNC(=S)NC(=O)c2cccnc2)cc1	3.3%	?	7.9%	-22.6%	-88.6*	-25.5%
CN1CCN(CCCN2c3ccccc3Sc3ccccc32)CC1	/	/	/	-14.9%	/	/
CCCCOc1ccc(CNC(=O)c2cnc3sc(N4CCC(C)CC4)nn3c2=O)cc1	/	/	-28.5%	/	17.2	?
CN(C)S(=O)(=O)c1cccc(-c2nn(-c3ccccc3)cc2/C=C2\SC(=S)NC2=O)c1	-8.6%	22.4µM*	?	4.4%	-82.0*	?
C=CCn1c(SCC(=O)Nc2ccc(F)cc2)nc2ccccc2c1=O	-19.7%	/	44.7%	8.5%	-23.0	/
Nc1nonc1-n1nnc(C(=O)N/N=C/c2cccc(O)c2)c1CN1CCCC1	6.1%	3.2%[46.1 µM]	-11.0%	/	-24.2	-5.6%[46.1 µM]
CCOC(=O)c1c(C=O)c(C)n(Cc2ccc(Cl)cc2)c1C	8.91µM*	-3.4%	?	3.6%	-23.9	-5.4%
CC(C)C[C@H]1CN([C@@H](Cc2ccc(O)cc2)CN2CCC[C@@H]2CN2C(=O)C(=O)NC[C@@H]2Cc2ccccc2)C(=O)C(=O)N1CC1CCCCCC1	?	/	9.2%	/	-65.0*	/
COc1cccc(C2C(C(=O)Nc3ccccc3OC)=C(C)Nc3nc(-c4ccco4)nn32)c1 (centres undefined)	/	-11.4%[46.1 µM]	-12.5%	/	11.6	?
COc1ccc(COC(=O)NNC(=O)c2ccccc2Cl)cc1	-1.1%	0.8%	-11.2%	0.4%	18.6	3.98µM*
Cn1c(SCC(=O)N2CCCc3ccccc32)nnc1-c1ccccc1	21.7%	-1.8%	/	6.0%	8.1	-0.2%
Cc1cc2c(cc1C)N(C(=O)CCl)CC(=O)N2	/	/	39.8µM*	/	/	/
CN(C)c1ccc(/C=N/n2c(C3CCCCC3)n[nH]c2=S)cc1	10.0%	2.24µM*	-14.7%	19.4%	-10.7	?
CCCn1c(C)nc2c(NCCCCN(C)C)nc(C)nc21	/	/	/	4.4%	/	/
CC(NC(=O)C1CC1)c1nnc2n1CCN(Cc1cccc(F)c1F)CC2 (centres undefined)	/	/	-1.3%	/	/	/
